From the antibiotic and cytotoxicity screens of Wong et al. (2023) come the findings set out here.

About 3,300 (8.5%) of roughly 39,000 compounds were called active. The sample holds actives, similar compounds and a random draw of the others, so the mix is not that of the screen.

For this assay, the system named is HepG2. Briefly: cytotoxicity call (relative viability < 0.9). The note with it: 10 µM.
As to `Cc1noc(C)c1S(=O)(=O)Nc1ccc2c(c1)C(=O)N([C@H](C)CO)C[C@@H](C)[C@H](CN(C)Cc1ccc(C(F)(F)F)cc1)OCCCC[C@@H](C)O2`, the cytotoxicity call was “inactive”.
For the compound `C[C@@H]1CCCCO[C@H](CN(C)S(=O)(=O)c2ccccc2)[C@H](C)CN([C@@H](C)CO)C(=O)c2cc(NC(=O)C3CCCCC3)ccc2O1`, the cytotoxicity call was “inactive”.
The same measure for `C[C@H]1CN([C@@H](C)CO)C(=O)Cc2cc(NC(=O)c3ccncc3)ccc2O[C@H]1CN(C)S(=O)(=O)c1ccc(Cl)cc1`: “inactive”; for `NCCCC[C@@H](N)C(=O)N[C@@H](Cc1ccc(O)cc1)C(=O)N[C@@H](CCCCN)C(=O)O`: “inactive”; for `C[C@@H]1CCCCO[C@@H](CN(C)CC2CCCCC2)[C@H](C)CN([C@H](C)CO)C(=O)c2cc(NC(=O)Nc3ccccc3)ccc2O1`: “active”.
Under `C[C@H]1CCCCO[C@H](CN(C)Cc2ccc(Cl)c(Cl)c2)[C@@H](C)CN([C@@H](C)CO)C(=O)c2cc(NC(=O)Nc3cccc4ccccc34)ccc2O1` stands “inactive”; under `COC(=O)c1c(CC[C@@H](CO)NC(=O)N2CCC[C@H]2Cn2cc(Cc3ccccc3)nn2)oc(C(C)=O)c1C(=O)OC`, “inactive”; under `Cc1noc(C)c1NC(=O)Nc1ccc2c(c1)C(=O)N([C@@H](C)CO)C[C@H](C)[C@H](CN(C)CC1CCCCC1)OCCCC[C@@H](C)O2`, “inactive”.
The same measure for `Cc1ccc(S(=O)(=O)N(C)C[C@H]2Oc3c(NS(=O)(=O)c4cccs4)cccc3C(=O)N([C@H](C)CO)C[C@H]2C)cc1`: “inactive”; for `C[C@@H]1CN([C@@H](C)CO)C(=O)c2cc(NC(=O)Nc3ccc(F)cc3)ccc2O[C@@H](C)CCCCO[C@@H]1CN(C)Cc1ccc2c(c1)OCO2`: “active”.
`C[C@@H]1O[C@@H](O[C@@H]2[C@@H](O)[C@H](C)O[C@@H](OC[C@H]3O[C@@H](Oc4c(-c5ccc(O)cc5)oc5cc(O)cc(O)c5c4=O)[C@H](O)[C@@H](O)[C@H]3O)[C@@H]2O)[C@H](O)[C@H](O)[C@H]1O`: the cytotoxicity call is “inactive”.
Turning to `O=C(CSc1nnc(-c2ccccc2)n1C1CCCCC1)Nc1ccc(S(=O)(=O)Nc2ccccn2)cc1`, the cytotoxicity call is “inactive”.
Under `C[C@@H]1CCCCO[C@H](CN(C)S(=O)(=O)c2ccc(F)cc2)[C@@H](C)CN([C@H](C)CO)C(=O)c2cc(NC(=O)Nc3ccc(C(F)(F)F)cc3)ccc2O1` stands “active”; under `N=C(N)c1ccc(OCCCCCOc2ccc(C(=N)N)cc2)cc1.O=S(=O)(O)CCO.O=S(=O)(O)CCO`, “active”.
For `C[C@H]1CN([C@@H](C)CO)C(=O)Cc2cc(NS(C)(=O)=O)ccc2O[C@H]1CN(C)C(=O)Nc1ccc(F)cc1`, the cytotoxicity call is “inactive”.
Under `CC(C)NC(=O)N(C)C[C@H]1Oc2ccc(NC(=O)Cn3cnnn3)cc2C(=O)N([C@@H](C)CO)C[C@H]1C` stands “inactive”.
Under `C[C@@H]1CCCCO[C@@H](CN(C)Cc2ccccc2)[C@@H](C)CN([C@@H](C)CO)C(=O)c2cc(NS(=O)(=O)c3ccccc3)ccc2O1` stands “active”; under `C[C@H]1CCCCO[C@H](CN(C)C(=O)Nc2ccc3c(c2)OCO3)[C@@H](C)CN([C@@H](C)CO)C(=O)c2cc(NS(=O)(=O)c3ccc(Cl)cc3)ccc2O1`, “active”; under `C[C@@H]1CCCCO[C@@H](CN(C)S(=O)(=O)c2ccc(Cl)cc2)[C@@H](C)CN([C@@H](C)CO)C(=O)c2cc(NC(=O)NC3CCCCC3)ccc2O1`, “active”.
As for `CSc1ccc2cc(CN(C[C@H]3CCCO3)C(=O)c3ccco3)c(N(C)Cc3csc(C)n3)nc2c1`, the cytotoxicity call is “inactive”.
The same measure for `C[C@@H]1CN([C@H](C)CO)C(=O)c2cccc(NC(=O)Nc3ccc4c(c3)OCO4)c2O[C@H]1CN(C)Cc1ccc(Cl)c(Cl)c1`: “inactive”.
Under `C[C@@H](CN1CCCCC1)C(=O)NN` stands “inactive”.
Under `COCC(=O)N1C[C@@H](C)[C@@H](OC)CN(C)C(=O)c2ccc(NC(=O)c3ccc(F)cc3)cc2OC[C@H]1C` stands “inactive”.
As for `O=C(C[C@@H]1C[C@@H]2c3cc(NC(=O)c4ccc5c(c4)OCO5)ccc3O[C@@H]2[C@H](CO)O1)NCCN1CCCCC1`, the cytotoxicity call was “inactive”.
Under `CC(C)NC(=O)N(C)C[C@H]1Oc2ccc(NC(=O)Cc3ccccc3)cc2C(=O)N([C@H](C)CO)C[C@H]1C` stands “inactive”; under `CC(=O)NCCCC[C@@H]1NC(=O)[C@H]2C[C@@H](C(=O)NCCCC[N+](C)(C)C)[C@@H](c3cccc(OCCO)c3)N2C1=O`, “inactive”.
The same measure for `C[C@@H]1CN([C@@H](C)CO)C(=O)c2cc(NS(=O)(=O)c3cccs3)ccc2O[C@@H](C)CCCCO[C@H]1CN(C)Cc1ccc2c(c1)OCO2`: “inactive”; for `CC(C)c1c(O)ccc2c1CCC1C(C)(C)C(=O)CCC21C` (stereo not drawn): “inactive”.
Under `CC(C)NC(=O)N(C)C[C@@H]1Oc2c(NS(=O)(=O)c3ccc(Cl)cc3)cccc2C(=O)N([C@H](C)CO)C[C@H]1C` stands “inactive”; under `C[C@H]1CN([C@@H](C)CO)C(=O)c2cccc(NC(=O)Nc3ccc(C(F)(F)F)cc3)c2O[C@H]1CN(C)Cc1ccc(Cl)c(Cl)c1`, “inactive”.
On to `C[C@@H]1CCCCO[C@H](CN(C)Cc2ccncc2)[C@H](C)CN([C@@H](C)CO)C(=O)c2cc(NC(=O)C3CCCCC3)ccc2O1`, for which the cytotoxicity call is “active”.
Under `O=C(C[C@@H]1C[C@H]2c3cc(NC(=O)c4ccc5c(c4)OCO5)ccc3O[C@H]2[C@H](CO)O1)NCc1ccc(Oc2ccccc2)cc1` stands “inactive”; under `Cc1ccc(S(=O)(=O)N(C)C[C@H]2Oc3c(NS(C)(=O)=O)cccc3C(=O)N([C@H](C)CO)C[C@@H]2C)cc1`, “inactive”; under `C[C@H](CO)N1C[C@H](C)[C@@H](CN(C)C(=O)C2CCOCC2)Oc2ncc(C#Cc3cccc(F)c3)cc2C1=O`, “inactive”.
The same measure for `COc1c2ccoc2nc2c(OC)c(OCC(O)C(C)(C)O)ccc12` (stereo not drawn): “active”; for `C[C@@H]1CN([C@H](C)CO)C(=O)c2cc(NS(=O)(=O)c3ccccc3)ccc2O[C@@H](C)CCCCO[C@H]1CN(C)Cc1ccc(Cl)c(Cl)c1`: “inactive”.
With `COc1ccc(NC(=O)Nc2ccc3c(c2)CC(=O)N([C@@H](C)CO)C[C@H](C)[C@H](CN(C)Cc2ccc(C(F)(F)F)cc2)O3)cc1`, the cytotoxicity call is “active”.
The same measure for `COc1ccc(S(=O)(=O)N(C)C[C@@H]2Oc3ccc(NC(=O)Cn4cnnn4)cc3C(=O)N([C@H](C)CO)C[C@@H]2C)cc1`: “inactive”; for `CO[C@@H]1CN(C)C(=O)c2cc(NC(=O)NC(C)C)ccc2OC[C@H](C)N(Cc2ccc(-c3ccccn3)cc2)C[C@H]1C`: “inactive”; for `C[C@@H]1CN([C@H](C)CO)C(=O)c2cccc(NC(=O)NC3CCCCC3)c2O[C@@H]1CN(C)S(C)(=O)=O`: “inactive”.
On to `CNCCCC12CCC(c3ccccc31)c1ccccc12.Cl`, for which the cytotoxicity call was “active”.
The same measure for `Cc1noc(C)c1S(=O)(=O)Nc1ccc2c(c1)C(=O)N([C@H](C)CO)C[C@H](C)[C@H](CN(C)C(=O)Nc1ccc(F)cc1)OCCCC[C@@H](C)O2`: “inactive”.
